This is a sample that favours compounds with a hit; in the whole collection about 2.1% have one here.
NSD2 HMT inh: blocks human histone methyltransferase NSD2; O96028; NSD2 peptide methylation, AlphaScreen, 120 min; inhibition, % at 12.5 µM; 310,000 compounds, 0.54% hits; AID 743445; in the data active = inhibition above about 50%
PfHsp90 set2: inhibits growth of yeast expressing Plasmodium falciparum Hsp90. S. cerevisiae expressing PfHsp90, BacTiter-Glo ATP, 48 h; yeast lacking PDR1 and PDR3 efflux regulators. inhibition, % at 9.4 µM. 310,000 compounds, 0.32% hits;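 active = every replicate shows inhibition above about 80%, whatever the replicate mean, limit read from the data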;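 also: 0% = DMSO neutral controls and 100% = 20 µM radicicol positive controls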
CASP6 VEID inh: caspase-6 (human) enzyme inhibition. P55212. inhibition, % at 12.5 µM. AID 686996. 350,000 compounds, 0.53% hits. purified caspase-6, Z-VEID-R110 cleavage fluorescence;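 active = mean inhibition across replicates at least about 35%, with every replicate also reaching that limit, limit read from the data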;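 also: 0% = median of neutral control wells and 100% = no fluorescence left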
ARNT-TACC3 inh: disruptors of human ARNT/TACC3 interaction | Q9Y6A5 | AlphaScreen His-ARNT PAS-B/GST-TACC3 binding, luminescence; TACC3 fragment carries E629A point mutation | inhibition, % at 9.99 µM | 390,000 compounds, 0.66% hits | AID 623870;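 active = mean inhibition of replicates at least 50% and at least half of replicates each reaching 50%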;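 also: 0% = complete ARNT plus TACC3 wells and 100% = ARNT alone without TACC3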
SIRT5 block: blocks human SIRT5 desuccinylation of peptide | Q9NXA8 | Purified SirT5, succinyl-peptide AMC, trypsin-coupled fluorescence | inhibition, % at 15 µM | 330,000 compounds, 1.1% hits; in the data active = inhibition above about 15%
Target sequence (Q9NXA8 whole entry, looked up): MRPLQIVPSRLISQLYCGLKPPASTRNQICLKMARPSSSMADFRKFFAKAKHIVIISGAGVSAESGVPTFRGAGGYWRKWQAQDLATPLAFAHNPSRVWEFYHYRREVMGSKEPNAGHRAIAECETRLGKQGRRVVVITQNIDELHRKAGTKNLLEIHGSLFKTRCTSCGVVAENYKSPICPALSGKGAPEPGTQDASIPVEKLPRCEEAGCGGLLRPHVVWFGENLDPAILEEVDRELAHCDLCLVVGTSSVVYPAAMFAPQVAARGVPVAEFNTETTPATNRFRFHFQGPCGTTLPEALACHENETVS
* marks the source's active call; other numbers are inactive results; nt = no result given.

SMILES	NSD2 HMT inh	PfHsp90 set2	CASP6 VEID inh	ARNT-TACC3 inh	SIRT5 block
O=C(N/N=C/c1c(O)n(Cc2ccc(F)cc2)c(=S)[nH]c1=O)c1ccncc1	-1	-7	2	61*	7
O=C(Cc1ccccn1)N1CCCCN2[C@@H](CO)[C@@H](c3ccc(-c4ccccc4)cc3)[C@@H]2C1	nt	nt	0	5	-2
O=C(NC[C@H]1CC[C@@H]2NC[C@@H]2O1)C1CCCC1	nt	nt	2	nt	6
CSCCC(c1nnnn1-c1ccc2c(c1)OCCO2)N1CCC(n2c(=O)[nH]c3ccccc32)CC1 (stereo unspecified)	nt	nt	13	nt	19*
CCOC(=O)[C@]12Cc3cc4ccccc4cc3[C@H]1N(Cc1ccccc1)C(=O)c1ccccc12	nt	nt	-1	nt	27*
O=C(Cc1ccccn1)N1CCCCN2[C@H](C1)[C@@H](c1ccc(C#Cc3ccccc3)cc1)[C@@H]2CO	nt	nt	-3	10	1
C/C=C/c1ccc(C2[C@@H]3CN(Cc4cocn4)C[C@H]2N3)cc1 (stereo partly specified)	nt	nt	-1	nt	-2
O=C(O)Cn1cc(/C=C2\C(=O)NC(=O)N(Cc3ccco3)C2=O)c2ccccc21	40	-11	74*	-6	13
Cc1cccc(N2C(=O)NC(=O)/C(=C\c3cc(C)n(-c4sc5c(c4C#N)CCCC5)c3C)C2=O)c1C	60*	7	nt	3	nt
O=C(CCc1ccccc1)N1Cc2cc(N3CCOCC3)ccc2-n2nncc2C1	nt	nt	-3	nt	2
CCSC1=NN1c1cc(C)nc(N)n1	-1	-25	-3	-3	1
O=C1c2ccccc2-c2cc3ccccc3cc21	-1	9	3	-1	0
O=C1NC(=O)C(Cc2ccccc2)(Cc2ccccc2)C(=O)N1	-2	9	-2	-8	-1
O=C1NC(=O)C(Nc2ccccc2)C(=O)N1	6	0	1	33*	14
Cn1cccc1/C=C1/C(=O)NC(=S)N(Cc2ccc(F)cc2)C1=O	8	-31	35*	2	2
Cc1ccc(N2C(=O)NC(=O)/C(=C/C=C/c3ccco3)C2=O)cc1	46	-4	nt	-2	nt
COc1ccc(CN2C(=O)NC(=O)/C(=C/c3ccoc3)C2=O)cc1	14	4	67*	nt	21*
CN1CCN(C(=O)CN=[N+]=[N-])CC1	nt	nt	2	nt	-5
O=C(Cc1cccnc1)N1CCCCN2[C@H](C1)[C@H](c1ccc(/C=C/c3ccccc3)cc1)[C@@H]2CO	nt	nt	-3	11	0
O=C1NC(=O)N(Cc2ccc(F)cc2)C(=O)/C1=C\C=C\c1ccco1	49	21	23	-6	-1
Cn1cccc1/C=C1\C(=O)NC(=O)N(Cc2ccccc2)C1=O	1	8	28	3	-1
O=C1NC(=O)N(Cc2ccco2)C(=O)/C1=C/c1cccn1CCOc1ccccc1Cl	10	-9	58*	-9	nt
Cc1ccc(OCCSC2=NN2c2cc(C)nc(N)n2)cc1	1	12	-1	-1	21*
Cn1cccc1/C=C1/C(=O)NC(=O)N(Cc2ccc(F)cc2)C1=O	4	-29	23	3	0
O=C1C=C(N2CC2)c2ccccc2C1=O	nt	nt	97*	nt	0
SMILES	NSD2 HMT inh	PfHsp90 set2	CASP6 VEID inh	ARNT-TACC3 inh	SIRT5 block
CC1=C(O)C(=O)C=C2C1=CC=C1C2(C)CCC2(C)C3CC(C)(C(=O)O)CCC3(C)CCC12C (stereo unspecified)	29	125*	7	-2	nt
OCC[n+]1c2ccccc2nc2ccc(N3CCOCC3)cc21	82*	nt	6	nt	-3
CCCCN1C(=O)/C(=C/C=C/c2ccco2)C(=O)NC1=S	108*	-13	78*	-2	38*
O=C(O)[C@H]1[C@H](CO)[C@H]2Cn3c(ccc(-c4cccnc4)c3=O)[C@@H]1N2S(=O)(=O)c1ccccc1F	nt	nt	2	-16	-6
CCOC(=O)[C@]12Cc3cc4ccccc4cc3[C@H]1N(Cc1ccccc1)C(=O)c1cc(OC)ccc12	nt	nt	-2	nt	-8
O=C1NC(=O)N(Cc2ccccc2)C(=O)/C1=C\c1ccco1	14	-2	63*	-6	25*
N/C(=N\N=C/c1ccc(-c2ccc(O)c(C(=O)O)c2)o1)N[N+](=O)[O-]	121*	-27	nt	18	nt
CCOC(=O)c1c(-n2c(C)cc(C=C3C(=O)NC(=O)NC3=O)c2C)sc2c1CCCC2	16	11	nt	-7	nt
Cc1ccc(OC(=O)N(C)C[C@@H]2OCc3ccccc3-c3c(n(C)c4ccccc34)C(=O)N([C@H](C)CO)C[C@@H]2C)cc1	nt	nt	-4	nt	3

Screens: PubChem BioAssay, Broad Institute
